Results reported in PubChem BioAssay (EPA / NIEHS).
Activity calls are given as the source filed them. The calls were made as follows: active = hit-call score of the fitted dose curve at least 0.9, where 1 is the maximum; inactive = score below 0.9.

read-out: Lipoprotein lipase (LPL), LPL (gene 4023); assay: LTEA_HepaRG_LPL: Life Technologies and Expression Analysis (LTEA) Assay for Lipoprotein lipase (LPL) using HepaRG (AID 2283515); settings: mRNA level, 48 h; actives raise or lower the signal
Experimental: LTEA_HepaRG is a cell based, multiplexed-readout assay that uses HepaRG, a human liver cell line, with measurements taken at 48 hours after chemical dosing on a 96-well plate.LTEA_HepaRG_LPL is one of 102 assay component(s) measured in the LTEA HepaRG cell culture assay. It is a marker of Steatosis.Data from the assay component LTEA_HepaRG_LPL was analyzed into 1 endpoint. This assay endpoint, LTEA_HepaRG_LPL, was analyzed with bidirectional fitting relative to DMSO as the negative control and baseline of activity. Using a type of inducible reporter, measures of mRNA induction for gain or loss-of-signal activity can be used to understand regulation of transcription factor activity. To generalize the intended target to other relatable targets, this assay endpoint is annotated to the esterase intended target family, where the subfamily is lipase.
A total of 1060 chemcials from the ToxCast library were tested in eight-point concentration-response experiments. Cell culture and cytotoxicity assays were conducted at Thermo Fisher Scientific's Custom Services facility (Madison, WI). A single lot of human HepaRG cells (Thermo Fisher Scientific, Frederick, MD) was used for the cell culture experiments. 96-well format collagen type I coated plates of human HepaRG cells were prepared using established methods. Briefly, cryopreserved HepaRG cells were thawed, plated at a density of approximately 100,000 cells/well in HepaRG Thaw, Plate, and General Purpose media (HPRG770, Thermo Fisher Scientific), and incubated for 48 hours. 0.5% DMSO was selected as vehicle control to balance the requisite need of DMSO in HepaRG cultures to maintain differentiation (for example, baseline metabolism, proportions of hepatocytes vs. cholangiocytes), while enabling further hepatic receptor pathway activation (for example, PXR and CAR) in response to chemical exposure. 48 hours after plating, the culture medium was replaced with HepaRG Serum-Free Incudtion Media. Cells were exposed to each test chemical in duplicate and maintained in CO2 incubators for another 48 hours. Chemical plates were thawed to room temperature and 200x concentrations of treatment groups were prepared. 8-point conentration-reponse curves were made with the highest exposure at 100 uM, followed by half-log dilutions, all in 0.5% DMSO. Each test plate contained variouse controls, induction positive controls (1mM phenobarbital), cytotoxicity positive controls ([…] aflatoxin B1), vehicle controls (0.5% DMSO), and total lysis controls (0.5% DMSO). Cell morphology images were taken using an Essen IncuCyte FLR automated microscope, with six 96-well plates imaged in about 24 minutes. Images were captured and exported and JPEG files. Spent culture media was transfered to black-well plates for the LDH assay, and remaining media was sorted at -80 C for later use. Cells were treated with RLT buffer and frozen until shipped for gene expression analysis. Total RNA was isolated from the cell suspension in 75 uL of Buffer RLT (Qiagen, Germantown, MD 20874) by Quintiles/Expression Analysis (Durham, NC) using a custom isolation procedure. Total RNA from each plate well was transferred to a preamplification plate. Fluidigm's 96.96 Dynamic ArrayTM (Fluidigm, Amsterdam, the Netherlands) technology was used for gene expression analyses by quantitative reverse transcription polymerase chain reaction (qRT-PCR, performed by Quintiles/Expression Analysis, Durham, NC)89. Standard TaqManTM Assays (Applied Biosystems/ThermoFisher Scientific, Foster City, CA) were used to assess the expression of 93 genes selected based on their selectivity and sensitivity to important hepatic receptors known to be modulated by environmental chemicals; importance in human hepatocyte functionality; and hepatotoxicity. […]

With N#Cc1cccnc1 as the compound, how does the outcome read?
Its outcome is “inactive”.

How did the outcome turn out when OCCN(CCO)CCO was run?
Its outcome is “inactive”.

Which outcome does the source give for Clc1cccc(Cl)c1Cl here?
The outcome was “inactive”.

With O=C(N[C@H]1CN2CCC1CC2)c1ccc2c(c1)OCCO2 as the compound, how does the outcome read?
Its outcome is “inactive”.

Which outcome does the source give for Clc1cccc(Cl)c1 here?
The outcome was “inactive”.

For O=C(O)C1(c2ccc3c(c2)OC[C@H](Cc2ccc(-c4ccccc4)cc2)[C@H]3O)CCCC1, which outcome is on record?
The outcome was “inactive”.

For Oc1cc(Cl)c(Cl)cc1Cl, which outcome is on record?
Its outcome is “inactive”.

For Oc1c(Cl)cc(Cl)cc1Cl, which outcome is on record?
Its outcome is “inactive”.

Which AC50 does the source give for CCCCCCCCCCCCc1cccc(S(=O)(=O)O)c1 here?
The AC50 was 8.93 µM (active).

COc1ccccc1N was tested. Which outcome did it give?
Its outcome is “inactive”.

How did the outcome turn out when CC(C)O.CC(C)O.OCCN(CCO)CCO.OCCN(CCO)CCO.[Ti] was run?
The outcome was “inactive”.

With CN(C)C(=S)S as the compound, how does the outcome read?
Its outcome is “inactive”.

For Cc1cc(C)cc(C)c1, which outcome is on record?
The outcome was “inactive”.

How did the outcome turn out when CC(C)(C)c1ccccc1O was run?
Its outcome is “inactive”.
